Experimental data: the supplement of paper PMC12350171
Where a name gives a salt, the structure may show the parent alone.

Test system: Haemophilus parainfluenzae
Assay: growth AUC normalised to DMSO control (fraction of control); higher = less growth inhibition, active = hit call of the paper
Conditions: 20 µM;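 active = AUC significantly below DMSO controls by Student t-fit with adjusted P under 0.01; inactive = not significantly reduced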
Summary of the method: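 After two anaerobic passages, pathogens were added at a starting OD578 of 0.01 to pre-reduced mGAM plates holding compound at 20 μM with 1% DMSO; hemin and NAD were supplemented for Haemophilus parainfluenzae. Sealed with breathable membranes, plates were read at OD578 hourly for 24 h, in three biological replicates. The trapezoidal rule, applied up to the exponential-to-stationary transition, gave the growth-curve AUC, which was normalised to DMSO controls on the same plate.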

SMILES	growth AUC normalised to DMSO control
CNc1ncnc2c1ncn2[C@@H]1O[C@H](CO)[C@@H](O)[C@H]1O [N6-methyladenosine]	1.01 (inactive)
CCC[C@H](N[C@@H](C)C(=O)N1[C@H](C(=O)O)C[C@@H]2CCCC[C@@H]21)C(=O)OCC [Perindopril]	1.01 (inactive)
CNCC(O)c1ccc(O)c(O)c1 (stereo not given) [Racepinephrine hydrochloride]	1.06 (inactive)
NS(=O)(=O)c1cc2c(cc1Cl)N=C(CSCc1ccccc1)NS2(=O)=O [Benzthiazide]	0.987 (inactive)
OCCN1CCN(CCCN2c3ccccc3Sc3ccc(C(F)(F)F)cc32)CC1 [Fluphenazine dihydrochloride]	0.999 (inactive)
NC(N)=Nc1nc(CSCC/C(N)=N/S(N)(=O)=O)cs1 [Famotidine]	0.975 (inactive)
CC(=O)Oc1cc(C(C)C)c(OCCN(C)C)cc1C [Moxisylyte hydrochoride]	0.995 (inactive)
COc1c2occc2c(OC)c2c(=O)cc(C)oc12 [Khellin]	0.993 (inactive)
O=c1cc(-c2ccc(O)c(O)c2)oc2cc(O)cc(O)c12 [Luteolin]	1.02 (inactive)
O=C(O)COCCN1CCN(C(c2ccccc2)c2ccc(Cl)cc2)CC1 (stereo not given) [Cetirizine dihydrochloride]	0.943 (inactive)
CCN(CC)C(=O)/C(C#N)=C/c1cc(O)c(O)c([N+](=O)[O-])c1 [Entacapone]	1.06 (inactive)
Clc1ccc(Nc2nnc(Cc3ccncc3)c3ccccc23)cc1 [Vatalanib]	1.04 (inactive)
O=C1CC2(CCCC2)CC(=O)N1CCCCN1CCN(c2ncccn2)CC1 [Buspirone hydrochloride]	1.09 (inactive)
CSc1ccc2c(c1)N(CCC1CCCCN1C)c1ccccc1S2 (stereo not given) [Thioridazine hydrochloride]	0.72 (active)
CO/N=C(\C(=O)N[C@@H]1C(=O)N2C(C(=O)O)=C(COC(C)=O)CS[C@H]12)c1csc(N)n1 [Cefotaxime sodium salt]	0.0499 (active)
C#C[C@]1(O)CC[C@H]2[C@@H]3[C@H](C)CC4=C(CCC(=O)C4)[C@H]3CC[C@@]21C [Tibolone]	0.966 (inactive)
CCN(CC)CCNC(=O)c1cc(Cl)c(N)cc1OC [Metoclopramide monohydrochloride]	0.991 (inactive)
Cc1ccc(S(=O)(=O)NC(=O)NN2CC3CCCC3C2)cc1 (stereo not given) [Gliclazide]	0.996 (inactive)
CCC1(c2ccccc2)C(=O)NCNC1=O [Primidone]	0.953 (inactive)
CC(CN(C)C)CN1c2ccccc2Sc2ccccc21 (stereo not given) [Trimeprazine tartrate]	0.94 (inactive)
C[C@@H]1C[C@H]2[C@@H]3C[C@H](F)C4=CC(=O)C=C[C@]4(C)[C@@]3(F)[C@@H](O)C[C@]2(C)[C@@]1(O)C(=O)CO [Flumethasone]	1 (inactive)
c1ccc(CNc2ncnc3nc[nH]c23)cc1 [Aminopurine, 6-benzyl]	1 (inactive)
CC(C)(C)NC[C@H](O)COc1cccc2c1CCCC2=O [(-) Levobunolol hydrochloride]	0.989 (inactive)
Nc1ncn(C2OC(CO)C(O)C2O)c(=O)n1 (stereo not given) [Azacytidine-5]	0.781 (inactive)
CCCNC(=O)NS(=O)(=O)c1ccc(Cl)cc1 [Chlorpropamide]	0.995 (inactive)
O=c1[nH]c(=O)n([C@H]2C[C@H](O)[C@@H](CO)O2)cc1C(F)(F)F [Trifluridine]	1.08 (inactive)
Clc1ccc2c(c1)CCc1cccnc1C2=C1CCNCC1 [Desloratadine]	1.03 (inactive)
C[C@]12CC[C@@H]3c4ccc(O)cc4CC[C@H]3[C@@H]1CC[C@@H]2O [Estradiol-17 beta]	1 (inactive)
O=C(c1ccccc1)c1ccc2n1CCC2C(=O)O (stereo not given) [Ketorolac tromethamine]	0.972 (inactive)
CCOc1nc2cccc(C(=O)O)c2n1Cc1ccc(-c2ccccc2-c2nnn[nH]2)cc1 [Candesartan]	1.05 (inactive)
